Data as given in the supplement of paper PMC10849652.
Targets with a hit are over-represented here; the source holds about 7,900 in all. About 0.6% of all pairs of compound and target were hits. A number with no mark means an inactive call.

What was measured:
Experiment in all cases: log2 fold change, soluble protein after heating vs DMSO (PISA); higher = thermal stabilisation; K562 cells, 10 uM, 30 min; active = over 0.2 and 3.5 SD of the protein, either way, in both replicates (recomputed)
[1] = compound: CC1=C(C=C(C=C1)NC(=O)C2=CC(=CC=C2)C(C)(C)C#N)NC3=CC4=C(C=C3)N=CN(C4=O)C
In short: (§1)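 Soluble protein was quantified by TMTpro 16plex LC-MS/MS after channel sums were equalised. It was obtained as the supernatant after 21,000xg for 90 min from pooled aliquots of K562 cells (2×10^6 cells/mL, 10 μM compound, 30 min) heated for 3 min across 48°C-58°C and extracted in PBS with 0.5% NP-40 at 4°C. Thermal stability values are relative to control samples and come from duplicates. They are given as log2 fold changes.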

[2] = compound: CC1=NC(=CC=C1)C2=C(N=C(N2)C(C)(C)C)C3=CC4=NC=CN=C4C=C3
In short: as §1

[3] = compound: CCCCN(Cc1ccc(C(=O)NO)cc1)C(=O)Nc1ccccc1 [Nexturastat A]
In short: as §1

[4] = compound: CCCc1cc(C)[nH]c(=O)c1CNC(=O)c1cc(-c2ccnc(N3CCN(C)CC3)c2)cc2c1cnn2C(C)C
In short: as §1

[5] = compound: CCN(CCCOc1ccc2c(Nc3cc(CC(=O)Nc4cccc(F)c4)[nH]n3)ncnc2c1)CCOP(=O)(O)O [barasertib]
In short: as §1

[6] = compound: CC[C@@H]1C(=O)N(C)c2cnc(Nc3ccc(C(=O)NC4CCN(C)CC4)cc3OC)nc2N1C1CCCC1
In short: as §1

[7] = compound: CC[C@H](C)N1C=C(C2=C(C=C(C=C21)C3=CN=C(C=C3)N4CCNCC4)C(=O)NCC5=C(C=C(NC5=O)C)C)C
In short: as §1

[8] = compound: CC[C@H](C)[C@@H](C(=O)N[C@@H]([C@@H](C)O)C(=O)N[C@@H](CC(C)C)C(=O)[C@]1(CO1)C)NC(=O)[C@H]([C@@H](C)CC)N(C)C(=O)C [epoxomicin]
In short: as §1

[9] = compound: CN(CCOC1=CC=C(C=C1)C[C@H]2C(=O)NC(=O)S2)C3=CC=CC=N3 (racemic) [rosiglitazone]
In short: as §1

[10] = compound: CC1=C(C=C(C=C1)NC(=O)C2=CC(=CC=C2)N(C)C)NC(=O)C3=CC=C(C=C3)O
In short: as §1

[11] = compound: CC1=CC=C(C=C1)SC2=C3C=C(SC3=CN=C2)C(=O)N
In short: as §1

[12] = compound: CCCS(=O)(=O)Nc1ccc(F)c(C(=O)c2c[nH]c3ncc(-c4ccc(Cl)cc4)cc23)c1F [vemurafenib]
In short: as §1

[13] = compound: CCCS(=O)(=O)Nc1ccc(F)c(C(=O)c2c[nH]c3ncc(Cl)cc23)c1F
In short: as §1

[14] = compound: CCN(CC)Cc1ccc2cc(COC(=O)Nc3ccc(C(=O)NO)cc3)ccc2c1 [givinostat]
In short: as §1

[15] = compound: CC[C@@H]1C(=O)N(C)c2cnc(Nc3ccc(C(=O)N[C@H]4CC[C@H](N5CCN(CC6CC6)CC5)CC4)cc3OC)nc2N1C(C)C [volasertib]
In short: as §1

[16] = compound: CCn1c(C(=O)N(C2CC2)C2CC2)cc2c3c(ncn3C)c(Nc3cc(C)n(C)n3)nc21
In short: as §1

[17] = compound: CN(C)CC(=O)Nc1ccc2[nH]c(=O)c3ccccc3c2c1
In short: as §1

[18] = compound: CN1C2=C(C3=C1C(=O)N(N=C3)CC4=CC(=CC=C4)N)SC(=C2)S(=O)C
In short: as §1

[19] = compound: CCn1cc(-c2ccnc3[nH]c(-c4cccc(CN(C)C)c4)cc23)c(-c2ccc(NC(=O)N(C)C)cc2)n1
In short: as §1

[20] = compound: CN1CCC(CNc2ccc3ncc(-c4cccc(OC(F)(F)F)c4)n3n2)CC1
In short: as §1

ILF3 (UniProt Q12906)
log2 fold change [1]: 0.106
log2 fold change [2]: -0.177
log2 fold change [3]: 0.347
log2 fold change [4]: -0.232
log2 fold change [5]: -0.241
log2 fold change [6]: 0.222
log2 fold change [7]: 0.144
log2 fold change [8]: 0.004
log2 fold change [9]: -0.082

ITPRID2 (UniProt P28290)
UniProt P28290, sequence (P28290 whole entry, looked up): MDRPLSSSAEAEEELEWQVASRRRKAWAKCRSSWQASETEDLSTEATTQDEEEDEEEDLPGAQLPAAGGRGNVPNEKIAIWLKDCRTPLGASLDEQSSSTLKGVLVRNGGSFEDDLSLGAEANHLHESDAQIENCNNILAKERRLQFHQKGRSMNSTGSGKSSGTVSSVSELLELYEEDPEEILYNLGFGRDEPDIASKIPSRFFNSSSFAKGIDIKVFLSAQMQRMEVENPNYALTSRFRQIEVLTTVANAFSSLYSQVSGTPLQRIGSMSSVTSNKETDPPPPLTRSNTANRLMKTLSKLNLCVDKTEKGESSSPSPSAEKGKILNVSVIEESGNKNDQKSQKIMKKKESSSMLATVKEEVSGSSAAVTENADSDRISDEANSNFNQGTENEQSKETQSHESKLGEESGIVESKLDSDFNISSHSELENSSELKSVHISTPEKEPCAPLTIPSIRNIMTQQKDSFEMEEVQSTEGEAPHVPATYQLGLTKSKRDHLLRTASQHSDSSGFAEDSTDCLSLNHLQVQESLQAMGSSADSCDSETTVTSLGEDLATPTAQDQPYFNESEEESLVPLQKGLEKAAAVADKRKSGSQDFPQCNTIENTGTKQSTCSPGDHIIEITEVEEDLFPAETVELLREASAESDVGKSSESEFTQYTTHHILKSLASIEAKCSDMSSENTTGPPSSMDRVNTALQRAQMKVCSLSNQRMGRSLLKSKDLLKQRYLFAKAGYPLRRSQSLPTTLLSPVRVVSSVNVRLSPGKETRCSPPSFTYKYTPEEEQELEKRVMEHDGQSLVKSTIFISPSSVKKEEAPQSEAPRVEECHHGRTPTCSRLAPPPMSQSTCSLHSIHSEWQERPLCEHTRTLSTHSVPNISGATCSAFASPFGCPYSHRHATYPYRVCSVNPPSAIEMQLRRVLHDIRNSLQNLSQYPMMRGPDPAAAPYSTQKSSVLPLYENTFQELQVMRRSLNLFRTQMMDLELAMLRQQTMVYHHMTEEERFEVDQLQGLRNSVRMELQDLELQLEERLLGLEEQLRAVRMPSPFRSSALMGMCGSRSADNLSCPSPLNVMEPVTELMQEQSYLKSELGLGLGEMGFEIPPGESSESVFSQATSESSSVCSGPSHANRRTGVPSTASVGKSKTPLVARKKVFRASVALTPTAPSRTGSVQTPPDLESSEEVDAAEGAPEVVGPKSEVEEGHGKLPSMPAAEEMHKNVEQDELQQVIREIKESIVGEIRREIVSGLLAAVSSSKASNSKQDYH
log2 fold change [10]: -0.003
log2 fold change [11]: -0.103
log2 fold change [2]: -0.065
log2 fold change [3]: -0.188
log2 fold change [12]: -0.125
log2 fold change [13]: -0.097
log2 fold change [14]: 0.213
log2 fold change [6]: 0.01
log2 fold change [15]: -0.373
log2 fold change [8]: -0.109
log2 fold change [16]: 0.078
log2 fold change [17]: -0.106

KIF1B isoform 3 (UniProt O60333)
log2 fold change [12]: -0.244
log2 fold change [4]: -0.006
log2 fold change [6]: 0.193
log2 fold change [17]: -0.032

MAGED1 isoform 2 (UniProt Q9Y5V3)
log2 fold change [1]: 0.003
log2 fold change [11]: 0.1
log2 fold change [3]: 0.608 (active)
log2 fold change [12]: -0.236
log2 fold change [13]: 0.198
log2 fold change [14]: 0.006
log2 fold change [15]: -0.306
log2 fold change [7]: -0.01
log2 fold change [8]: -0.053
log2 fold change [16]: 0.01
log2 fold change [17]: 0.012
log2 fold change [18]: 0.399

MBLAC1 (UniProt A4D2B0)
UniProt A4D2B0, sequence (A4D2B0 whole entry, looked up): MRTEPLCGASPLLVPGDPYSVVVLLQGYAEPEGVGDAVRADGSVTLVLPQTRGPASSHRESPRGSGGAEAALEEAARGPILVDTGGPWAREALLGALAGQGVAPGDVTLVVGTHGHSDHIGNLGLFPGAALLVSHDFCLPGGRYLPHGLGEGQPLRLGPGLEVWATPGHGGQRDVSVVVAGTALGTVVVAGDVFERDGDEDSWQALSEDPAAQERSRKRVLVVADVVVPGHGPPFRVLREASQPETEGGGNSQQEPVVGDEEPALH
log2 fold change [10]: 0.079
log2 fold change [11]: -0.093
log2 fold change [2]: -0.098
log2 fold change [12]: 0.029
log2 fold change [13]: -0.008
log2 fold change [4]: 0.059
log2 fold change [14]: -0.04
log2 fold change [5]: -0.016
log2 fold change [6]: 0.112
log2 fold change [15]: 0.148
log2 fold change [16]: 0.063
log2 fold change [19]: -0.01
log2 fold change [17]: 0.105
log2 fold change [9]: -0.024
log2 fold change [18]: -0.021
log2 fold change [20]: 0.063

MAPK7 (UniProt Q13164)
UniProt Q13164, sequence (Q13164 whole entry, looked up): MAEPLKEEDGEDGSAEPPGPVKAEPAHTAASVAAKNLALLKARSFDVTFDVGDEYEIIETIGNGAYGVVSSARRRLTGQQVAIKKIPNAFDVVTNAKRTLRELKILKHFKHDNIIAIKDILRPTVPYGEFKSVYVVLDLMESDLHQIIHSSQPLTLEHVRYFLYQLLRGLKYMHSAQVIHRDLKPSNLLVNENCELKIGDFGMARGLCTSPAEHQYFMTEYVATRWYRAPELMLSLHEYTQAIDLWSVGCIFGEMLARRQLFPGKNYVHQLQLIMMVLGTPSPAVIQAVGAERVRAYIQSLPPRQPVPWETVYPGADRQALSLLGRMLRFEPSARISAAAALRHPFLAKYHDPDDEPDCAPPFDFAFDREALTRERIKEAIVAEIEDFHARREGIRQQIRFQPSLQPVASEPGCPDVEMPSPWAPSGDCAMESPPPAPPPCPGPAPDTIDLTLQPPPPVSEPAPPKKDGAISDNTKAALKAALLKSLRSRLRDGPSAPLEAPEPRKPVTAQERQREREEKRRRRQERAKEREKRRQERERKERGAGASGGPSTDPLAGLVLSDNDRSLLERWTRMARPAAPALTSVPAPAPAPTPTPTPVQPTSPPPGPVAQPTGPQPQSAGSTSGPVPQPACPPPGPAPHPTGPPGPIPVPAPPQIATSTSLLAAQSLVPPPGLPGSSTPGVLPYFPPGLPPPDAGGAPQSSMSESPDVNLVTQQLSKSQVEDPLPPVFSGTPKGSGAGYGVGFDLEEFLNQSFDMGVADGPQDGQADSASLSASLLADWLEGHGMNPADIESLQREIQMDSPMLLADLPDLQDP
log2 fold change [2]: -0.169
log2 fold change [3]: 0.275
log2 fold change [8]: 0.093
log2 fold change [19]: -0.049
log2 fold change [20]: -0.125

LEPROT (UniProt O15243)
log2 fold change [3]: -0.02
log2 fold change [4]: -0.12
log2 fold change [14]: -0.467
log2 fold change [6]: -0.052
log2 fold change [8]: 0.129
log2 fold change [16]: -0.11
log2 fold change [19]: 0.075
log2 fold change [18]: 0.117
log2 fold change [20]: -0.03

MAPK11 (UniProt Q15759)
UniProt Q15759, sequence (Q15759 whole entry, looked up): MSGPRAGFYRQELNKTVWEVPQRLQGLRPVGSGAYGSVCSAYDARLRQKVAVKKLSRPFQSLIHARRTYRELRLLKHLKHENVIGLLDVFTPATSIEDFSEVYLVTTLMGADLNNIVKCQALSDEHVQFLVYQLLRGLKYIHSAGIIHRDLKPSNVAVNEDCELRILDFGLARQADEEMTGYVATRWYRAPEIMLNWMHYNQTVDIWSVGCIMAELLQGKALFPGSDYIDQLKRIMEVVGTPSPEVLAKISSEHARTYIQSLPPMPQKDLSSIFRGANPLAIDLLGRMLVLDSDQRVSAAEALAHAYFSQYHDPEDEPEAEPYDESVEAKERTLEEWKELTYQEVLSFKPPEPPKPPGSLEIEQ
log2 fold change [10]: 0.094
log2 fold change [2]: 0.045
log2 fold change [14]: 0.131
log2 fold change [16]: -0.332
log2 fold change [19]: 0.025
log2 fold change [20]: -0.263

LOX (UniProt P28300)
log2 fold change [4]: -0.269
log2 fold change [14]: 0.087
log2 fold change [5]: -0.129
log2 fold change [7]: -0.191
log2 fold change [16]: -0.028
log2 fold change [9]: 0.072

LIN52 (UniProt Q52LA3)
log2 fold change [4]: 0.123
log2 fold change [18]: 0.003

MFSD8 (UniProt Q8NHS3)
UniProt Q8NHS3, sequence (Q8NHS3 whole entry, looked up): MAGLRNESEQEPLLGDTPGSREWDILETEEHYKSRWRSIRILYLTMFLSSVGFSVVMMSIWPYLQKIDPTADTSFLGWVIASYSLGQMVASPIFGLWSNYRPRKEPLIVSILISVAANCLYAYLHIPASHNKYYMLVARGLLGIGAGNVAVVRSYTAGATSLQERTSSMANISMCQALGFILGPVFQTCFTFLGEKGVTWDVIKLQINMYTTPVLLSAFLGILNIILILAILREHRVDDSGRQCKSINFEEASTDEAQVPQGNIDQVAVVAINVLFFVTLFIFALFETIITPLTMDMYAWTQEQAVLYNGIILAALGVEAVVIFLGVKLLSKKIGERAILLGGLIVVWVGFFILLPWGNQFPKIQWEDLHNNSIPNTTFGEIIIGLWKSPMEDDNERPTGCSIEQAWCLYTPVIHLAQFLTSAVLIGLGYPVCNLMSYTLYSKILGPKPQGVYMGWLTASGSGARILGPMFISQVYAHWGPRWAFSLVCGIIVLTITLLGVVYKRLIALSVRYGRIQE
log2 fold change [10]: -0.026
log2 fold change [11]: 0.113
log2 fold change [2]: 0.011
log2 fold change [3]: -0.004
log2 fold change [12]: 0.045
log2 fold change [13]: 0.151
log2 fold change [4]: -0.046
log2 fold change [14]: 0.034
log2 fold change [5]: -0.062
log2 fold change [6]: -0.016
log2 fold change [15]: 0.032
log2 fold change [8]: -0.021
log2 fold change [16]: 0.001
log2 fold change [19]: -0.012
log2 fold change [17]: -0.061
log2 fold change [9]: -0.139
log2 fold change [18]: 0.046
log2 fold change [20]: 0.127

KXD1 (UniProt Q9BQD3)
UniProt Q9BQD3, sequence (Q9BQD3 whole entry, looked up): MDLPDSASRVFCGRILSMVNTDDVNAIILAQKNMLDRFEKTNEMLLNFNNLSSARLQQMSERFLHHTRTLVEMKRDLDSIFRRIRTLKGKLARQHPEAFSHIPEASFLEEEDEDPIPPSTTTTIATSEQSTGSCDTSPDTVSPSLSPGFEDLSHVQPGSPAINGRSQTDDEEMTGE
log2 fold change [10]: -0.025
log2 fold change [11]: 0
log2 fold change [3]: -0.223
log2 fold change [12]: 0.092
log2 fold change [13]: 0.059
log2 fold change [4]: 0.072
log2 fold change [14]: 0.094
log2 fold change [5]: -0.021
log2 fold change [6]: -0.154
log2 fold change [15]: -0.035
log2 fold change [8]: -0.077
log2 fold change [16]: -0.033
log2 fold change [19]: 0.041
log2 fold change [17]: 0.062
log2 fold change [9]: 0.047
log2 fold change [18]: 0.011
log2 fold change [20]: -0.096

MAGEA8 (UniProt P43361)
UniProt P43361, sequence (P43361 whole entry, looked up): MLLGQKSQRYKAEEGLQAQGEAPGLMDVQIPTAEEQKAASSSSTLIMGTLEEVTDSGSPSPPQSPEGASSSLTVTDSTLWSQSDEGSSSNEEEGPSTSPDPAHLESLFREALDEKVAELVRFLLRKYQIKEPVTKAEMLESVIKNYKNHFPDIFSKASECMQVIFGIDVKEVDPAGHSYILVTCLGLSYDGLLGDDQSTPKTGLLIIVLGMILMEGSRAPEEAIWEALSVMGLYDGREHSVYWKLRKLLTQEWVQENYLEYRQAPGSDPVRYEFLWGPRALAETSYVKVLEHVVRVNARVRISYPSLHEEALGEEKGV
log2 fold change [10]: 0.009
log2 fold change [11]: 0.02
log2 fold change [2]: 0.072
log2 fold change [12]: 0.031
log2 fold change [13]: 0.197
log2 fold change [14]: 0.034
log2 fold change [5]: -0.123
log2 fold change [6]: -0.096
log2 fold change [15]: -0.386
log2 fold change [7]: -0.075
log2 fold change [16]: -0.063
log2 fold change [19]: 0.252
log2 fold change [17]: -0.003
log2 fold change [9]: 0.036
log2 fold change [18]: 0.038
log2 fold change [20]: -0.07

MAP4K2 (UniProt Q12851)
UniProt Q12851, sequence (Q12851 whole entry, looked up): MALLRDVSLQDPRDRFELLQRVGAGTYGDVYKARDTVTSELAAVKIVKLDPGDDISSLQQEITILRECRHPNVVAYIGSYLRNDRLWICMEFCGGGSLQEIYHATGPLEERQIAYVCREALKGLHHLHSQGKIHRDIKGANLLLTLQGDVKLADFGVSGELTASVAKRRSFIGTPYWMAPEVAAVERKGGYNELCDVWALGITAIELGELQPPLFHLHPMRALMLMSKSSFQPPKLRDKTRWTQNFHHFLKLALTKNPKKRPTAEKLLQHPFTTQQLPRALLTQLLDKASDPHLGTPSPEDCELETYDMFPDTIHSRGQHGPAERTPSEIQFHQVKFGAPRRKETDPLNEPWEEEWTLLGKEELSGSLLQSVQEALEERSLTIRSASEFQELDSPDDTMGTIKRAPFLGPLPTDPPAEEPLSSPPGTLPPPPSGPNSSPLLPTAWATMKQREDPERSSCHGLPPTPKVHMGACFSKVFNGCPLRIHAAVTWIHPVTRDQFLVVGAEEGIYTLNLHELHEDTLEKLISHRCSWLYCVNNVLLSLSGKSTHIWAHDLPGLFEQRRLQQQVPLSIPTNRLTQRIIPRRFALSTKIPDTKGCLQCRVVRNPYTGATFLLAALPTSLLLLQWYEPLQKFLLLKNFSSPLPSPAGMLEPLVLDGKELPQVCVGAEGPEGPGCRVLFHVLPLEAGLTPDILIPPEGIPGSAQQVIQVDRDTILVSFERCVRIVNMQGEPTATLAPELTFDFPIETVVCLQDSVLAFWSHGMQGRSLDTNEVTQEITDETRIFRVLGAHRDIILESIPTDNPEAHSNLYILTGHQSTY
log2 fold change [1]: -0.034
log2 fold change [11]: 0.079
log2 fold change [2]: 0.094
log2 fold change [13]: 0.043
log2 fold change [5]: 0.218
log2 fold change [6]: -0.044
log2 fold change [15]: -0.093
log2 fold change [7]: 0.298
log2 fold change [9]: 0.066

LRRCC1 (UniProt Q9C099)
log2 fold change [10]: 0.039
log2 fold change [18]: 0.281

MFSD12 isoform 3 (UniProt Q6NUT3)
UniProt Q6NUT3, sequence (Q6NUT3 whole entry, looked up): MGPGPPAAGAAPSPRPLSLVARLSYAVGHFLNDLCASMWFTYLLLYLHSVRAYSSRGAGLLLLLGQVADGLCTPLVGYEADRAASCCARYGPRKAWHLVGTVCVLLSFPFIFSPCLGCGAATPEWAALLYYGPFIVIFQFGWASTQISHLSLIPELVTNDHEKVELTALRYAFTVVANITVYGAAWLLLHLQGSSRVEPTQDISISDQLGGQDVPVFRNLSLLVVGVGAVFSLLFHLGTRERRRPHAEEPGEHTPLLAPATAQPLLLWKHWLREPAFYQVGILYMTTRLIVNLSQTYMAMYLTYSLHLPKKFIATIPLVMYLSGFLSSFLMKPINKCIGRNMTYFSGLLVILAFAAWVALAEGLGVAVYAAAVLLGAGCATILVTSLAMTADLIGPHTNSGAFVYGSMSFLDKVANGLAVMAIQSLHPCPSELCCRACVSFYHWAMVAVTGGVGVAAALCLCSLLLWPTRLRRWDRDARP
log2 fold change [1]: 0.115
log2 fold change [14]: -0.022
log2 fold change [6]: -0.005
log2 fold change [16]: 0.077
log2 fold change [19]: -0.006
log2 fold change [18]: 0.075
log2 fold change [20]: -0.305
